Test results published in PubChem BioAssay (NCI).
About 83,000 compounds went through this panel and 20% of them were active in at least one assay; those are over-represented in the sample as a whole.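 A percent growth of 40 corresponds to 60% growth inhibition; 0 means no net growth; -100 means all cells died. Active threshold: below 10.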 A number with no mark means an inactive call. Activity calls are given as the source filed them.

Columns and labels:
Assay in all cases: NCI-60 one-dose screen, 48 h (100 = growth as untreated, 0 = no growth, -100 = all killed)
Settings in all cases: 10 µM unless noted
DU-145 prostate = system: DU-145 prostate
K-562 leukemia = system: K-562 leukemia
MALME-3M melanoma = system: MALME-3M melanoma
MDA-MB-231 breast = system: MDA-MB-231 breast
RXF 393 renal = system: RXF 393 renal
SF-268 CNS = system: SF-268 CNS
SF-295 CNS = system: SF-295 CNS
SF-539 CNS = system: SF-539 CNS
UACC-257 melanoma = system: UACC-257 melanoma
M14 melanoma = system: M14 melanoma
HCT-15 colon = system: HCT-15 colon
HT29 colon = system: HT29 colon
SNB-75 CNS = system: SNB-75 CNS
SNB-19 CNS = system: SNB-19 CNS
U251 CNS = system: U251 CNS
PC-3 prostate = system: PC-3 prostate
SK-MEL-5 melanoma = system: SK-MEL-5 melanoma
UACC-62 melanoma = system: UACC-62 melanoma
LOX IMVI melanoma = system: LOX IMVI melanoma
SK-MEL-28 melanoma = system: SK-MEL-28 melanoma

Row | SMILES | growth (DU-145 prostate) | growth (K-562 leukemia) | growth (MALME-3M melanoma) | growth (MDA-MB-231 breast) | growth (RXF 393 renal) | growth (SF-268 CNS) | growth (SF-295 CNS) | growth (SF-539 CNS) | growth (UACC-257 melanoma) | growth (M14 melanoma) | growth (HCT-15 colon) | growth (HT29 colon) | growth (SNB-75 CNS) | growth (SNB-19 CNS) | growth (U251 CNS) | growth (PC-3 prostate) | growth (SK-MEL-5 melanoma) | growth (UACC-62 melanoma) | growth (LOX IMVI melanoma) | growth (SK-MEL-28 melanoma)
1 | O=C1CCCN1c1cccc2cccnc12 | 111% | 96.4% | 109% | 99% | 102% | 97.9% | 102% | 98.9% | 102% | 103% | 101% | 103% | 83.1% | 91% | 96.4% | 107% | 99.1% | 104% | 95.6% | 113%
2 | COC(=O)CCCCCCCCC1(C)C=CC(C(C)O)=CC1 (stereo not given) | 110% | 84.5% | 105% | 110% | 107% | 105% | 109% | 112% | 108% | 110% | 105% | 99.9% | 106% | 107% | 98.5% | 97.6% | 99% | 107% | 96.7% | 119%
3 | COc1ccc2c(/C=C3/C(=O)NC(=S)NC3C)cc(=O)oc2c1 (stereo not given) | 108% | 98.1% | 99.4% | 103% | 98.4% | 89.4% | 97.9% | 101% | 83.5% | 109% | 103% | 88.8% | 87.3% | 102% | 94.2% | 78.6% | 99.4% | 96.8% | 95.3% | 109%
4 | CC(c1ccccc1)n1ccnc1CO (stereo not given) | 113% | 105% | 85.5% | 104% | 101% | 107% | 96.1% | 106% | 106% | 109% | 107% | 119% | 92.4% | 98.5% | 98.9% | 94.7% | 93.4% | 104% | 96.3% | 94.5%
5 | O=C(CCN1CCCC1)Nc1ccc2c(Nc3ccccc3)c3ccccc3nc2c1 | -28.5% (active) | 0.263% (active) | -85.1% (active) | 3.81% (active) | 8.26% (active) | 26.1% | 33.4% | -62.5% (active) | -39.5% (active) | -77.4% (active) | -3.61% (active) | 4.21% (active) | 10.9% | 18.4% | 0.528% (active) | 19.9% | 40.4% | 30.3% | -55.3% (active) | 62.3%
6 | COc1ccc2c(c1)c(CC(=O)NCCOCCOCC(=O)Nc1ccc(OC)c(C(N)=O)c1O)c(C)n2C(=O)c1ccc(Cl)cc1 | 107% | 91.5% | 118% | 92% | 92.9% | 88.9% | 93.8% | 99.9% | 113% | 98.3% | 95.5% | 102% | 89.6% | 106% | 93.3% | 74.6% | 96.6% | 98.8% | 90% | 119%
7 | COc1cc2nc(-c3ccc(C(F)(F)F)cc3)cc(OCCCN3CCC(O)CC3)c2cc1OC | 28.3% | 6.21% (active) | 43.9% | 11.2% | 42.1% | 49.9% | -43.5% (active) | 45.5% | -8.17% (active) | -55.9% (active) | 9.78% (active) | 9.01% (active) | -7.26% (active) | 62% | 46.3% | 40.6% | -56.3% (active) | -31.3% (active) | -74.4% (active) | 62.7%
8 | FC(F)(F)c1cccc(Nc2ccccc2)c1 | 110% | 95.5% | 99.7% | 104% | 109% | 103% | 99.9% | 95.5% | 97.4% | 106% | 99.4% | 105% | 94.7% | 98.2% | 97.7% | 102% | 103% | 96.5% | 98.7% | 102%
9 | O=C(Nc1ccc2cc3ccc(NC(=O)N4CCCCCC4)cc3nc2c1)N1CCCCCC1 | -25.7% (active) | -11.1% (active) | -85.3% (active) | -69.1% (active) | -76.3% (active) | -41.3% (active) | -79.4% (active) | -71.1% (active) | -75.7% (active) | -66.2% (active) | -47.4% (active) | -36.2% (active) | -88.4% (active) | 1.3% (active) | -58.8% (active) | 5.93% (active) | -94.4% (active) | -66.6% (active) | -85% (active) | -82.1% (active)
10 | COC(=O)C1=C(C(=O)ONCCN(C)C)C2C=CC1(C(Cc1ccccc1)Nc1ccc(F)cc1)O2 (stereo not given) | 95.6% | 10.5% | -9.2% (active) | 108% | 111% | 91.7% | 113% | 97.3% | 104% | 101% | 48.1% | 75.1% | 106% | 105% | 100% | 105% | 105% | 90.9% | 96.3% | 96.1%
11 | COC(=O)C1NC(=S)N(c2ccc(Cl)cc2)C1/C=C/c1ccccc1 (stereo not given) | 100% | 106% | 103% | 95% | 110% | 101% | 91% | 94.6% | 99.3% | 87.1% | 99.4% | 104% | 127% | 103% | 97.5% | 86.2% | 102% | 89.3% | 78.5% | 118%
12 | COc1ccc(/C=C\c2nc3ccccc3s2)cc1OP(=O)(O)O | 29.1% | 10.4% | 71.3% | 49.2% | 2.73% (active) | 60.2% | 40.8% | -10.2% (active) | 83.1% | 25.5% | 30% | 104% | -2.05% (active) | 28.8% | 32.6% | 43.5% | 21.8% | 41.5% | 41.5% | 67.4%
13 | O=c1[nH]c(=O)[nH]c(=S)[nH]1 | 105% | 105% | 98% | 102% | 107% | 102% | 102% | 98.8% | 101% | 100% | 103% | 99.1% | 96.5% | 101% | 103% | 102% | 102% | 96.1% | 98.1% | 102%
14 | CCCCCCOc1ccc(C(=N)N(CCCC)CCCC)c2ccccc12 | -92.4% (active) | -42.3% (active) | -82.7% (active) | -89.7% (active) | -94.5% (active) | -84.4% (active) | -89.1% (active) | -92.8% (active) | -85.5% (active) | -96.1% (active) | -82.1% (active) | -83.2% (active) | -98.9% (active) | -88.9% (active) | -77.7% (active) | -84.2% (active) | -99.3% (active) | -86% (active) | -92.6% (active) | -94.3% (active)
15 | CC1(C)NCCC[C@]2(C)[C@H]3CC=C4[C@@H]5C[C@@](C)(CO)CC[C@]5(C)CC[C@@]4(C)[C@]3(C)CC[C@@H]12 | 75.6% | 9.28% (active) | 57% | 58% | 57.8% | 67.1% | 64.1% | 64.6% | 55.1% | 33.6% | 29.9% | 5.18% (active) | 98.9% | 61.6% | 34.2% | 35.1% | 50.7% | 73.6% | 45.2% | 68.2%
16 | O=C(Nc1cccc(C2=NCCN2)c1)c1ccc(OCCCOc2ccc(C(=O)Nc3cccc(C4=NCCN4)c3)cc2)cc1 | 9.35% (active) | 27.2% | -82% (active) | -10.5% (active) | -19.9% (active) | 25.9% | 52.1% | -43.7% (active) | -11% (active) | 30.4% | 90.7% | 12.9% | -1.39% (active) | 14.9% | 24.8% | 29.8% | 2.98% (active) | -10.5% (active) | -33.4% (active) | -67.4% (active)
